Laboratory results as given in ChEMBL document CHEMBL4513146, “CO-ADD screening of Karazin Kharkiv National University (Ukraine) compounds”.
Entries with a potency or affinity are not part of this list.

These compounds were tested on Cryptococcus neoformans. Conditions: Concentration 32 ug.mL-1; ASSAY_TEST Inhibition of Fungal Growth; detection method Resazurin; Absorption (OD600-OD570); plate type 384well; NBS; CORNING #3640.
With Cc1ccc(Oc2nc3ccccc3n3c(=O)n(CC(=O)Nc4ccccc4C(F)(F)F)nc23)cc1 the Inhibition was -22.18%. CCc1nnc2c(SCC(=O)Nc3cccc(Br)c3)nc3ccccc3n12 was tested, and the Inhibition was -27.47%. In the case of Cc1ccc(Oc2nccn3c(=O)n(CC(=O)Nc4cccc(Cl)c4)nc23)cc1, the Inhibition is reported as -14.56%. For Cc1ccc(-c2cc3c4nn(CC(=O)Nc5cccc(Br)c5)c(=O)n4ccn3n2)cc1, the Inhibition was -43.73%. COc1cccc(Oc2nccn3c(=O)n(CC(=O)Nc4ccc(Br)cc4F)nc23)c1 showed an Inhibition of -10.01%. Work on COc1cccc(NC(=O)Cn2nc3c(Oc4cccc(OC)c4)nccn3c2=O)c1 yielded an Inhibition of -0.95%. For Cc1ccc(NC(=O)Cn2nc3ccc(SC(C)(C)C)nn3c2=O)cc1C, the Inhibition was -7.37%. Cc1cccc(NC(=O)c2ccc3nn(CC(=O)N4CCc5ccccc5C4)c(=O)n3c2)c1 showed an Inhibition of -12.59%. With COc1ccc(-c2cc3c4nn(CC(=O)Nc5ccc(OC)c(Cl)c5)c(=O)n4ccn3n2)cc1 the Inhibition was -18.43%. In the case of CCOc1ccc(C(=O)CSc2nnc3c(=O)n(-c4ccc(Br)cc4)ccn23)cc1, the Inhibition is reported as -11.96%. With Cc1cccc(NC(=O)Cn2nc3ccc(-c4ccc(C)c(C)c4)nn3c2=O)c1 the Inhibition was -12.34%. Work on Cc1cc2nn(CC(=O)Nc3ccccc3F)c(=O)n2c(Nc2ccc(C)c(F)c2)n1 yielded an Inhibition of -8.37%. For Cc1ccc(-c2ccc3nn(Cc4nc(-c5ccc(OC(F)(F)F)cc5)no4)c(=O)n3n2)cc1, the Inhibition was -8.92%. With COc1ccc(-c2cc3c4nnc(SCC(=O)NCc5ccccc5Cl)n4ccn3n2)cc1 the Inhibition was -22.52%.
